An excerpt weighted towards active compounds, which were near 1.6% of everything screened.
KCNQ2 enhance: KCNQ2 (rat) channel potentiation | O88943 | CHO-K1 KCNQ2, FluxOR thallium flux fluorescence; active compounds read high | B-score at 10 µM | AID 2239 | actives 0.54% (n = 310,000);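 active = fluorescence ratio B-score at least 3 SD of library B-scores, with initial fluorescence B-score within 3 of them, cut at about 5.3 in these data; same plate scores as AID 2156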;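 note: B-score of peak minus minimum over baseline fluorescence ratio after K+ and Tl+ stimulus; positive B-score means potentiation of KCNQ2 with more thallium influx and brighter signal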
Target sequence (O88943 whole entry, looked up): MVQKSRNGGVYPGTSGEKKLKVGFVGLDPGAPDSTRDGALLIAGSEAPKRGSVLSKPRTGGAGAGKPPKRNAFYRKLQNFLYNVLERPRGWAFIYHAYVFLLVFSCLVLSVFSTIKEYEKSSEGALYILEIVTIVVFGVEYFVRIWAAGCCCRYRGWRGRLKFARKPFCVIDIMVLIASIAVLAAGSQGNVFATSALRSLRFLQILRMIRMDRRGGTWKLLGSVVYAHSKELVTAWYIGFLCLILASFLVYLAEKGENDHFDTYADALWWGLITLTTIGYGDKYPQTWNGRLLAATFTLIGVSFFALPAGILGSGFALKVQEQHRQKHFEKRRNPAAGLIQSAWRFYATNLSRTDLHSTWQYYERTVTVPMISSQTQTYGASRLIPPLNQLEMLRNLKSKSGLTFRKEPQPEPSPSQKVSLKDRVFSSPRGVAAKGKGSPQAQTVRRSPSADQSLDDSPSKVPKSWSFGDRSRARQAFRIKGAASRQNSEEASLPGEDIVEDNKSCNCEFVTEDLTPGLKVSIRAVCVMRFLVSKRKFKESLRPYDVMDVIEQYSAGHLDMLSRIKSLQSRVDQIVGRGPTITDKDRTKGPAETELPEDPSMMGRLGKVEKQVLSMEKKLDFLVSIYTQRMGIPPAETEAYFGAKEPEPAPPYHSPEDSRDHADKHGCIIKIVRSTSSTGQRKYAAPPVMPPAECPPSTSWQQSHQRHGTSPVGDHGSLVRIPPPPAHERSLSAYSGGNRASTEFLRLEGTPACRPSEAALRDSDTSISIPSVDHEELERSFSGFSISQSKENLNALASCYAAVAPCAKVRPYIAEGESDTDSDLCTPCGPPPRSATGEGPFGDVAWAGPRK
KCNQ2 inh: KCNQ2 (rat) channel inhibition. O88943. CHO-K1 KCNQ2, FluxOR thallium flux, 20 min; active compounds read low. B-score at 10 µM. actives 1.1% (n = 310,000). AID 2156;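 active = fluorescence ratio B-score at most minus 3 library SDs, with starting brightness B-score within 2 library SDs, cut at about -5.5 in these data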
Each line names hits and unclear results; the compound was inactive in the other large screens.

Cc1ncc(CN2CCCC(C(=O)Nc3ccc(-c4cccc(F)c4)cc3)C2)n1C (configuration not stated)	KCNQ2 inh -5.7
Cc1ccnc(NCc2ccccc2O)c1	none
O=C(Cc1cccs1)N1CCN(c2ccc([N+](=O)[O-])cc2)CC1	KCNQ2 inh -5.5
CCOc1c(O)ccc(C2NC(=O)N(C)C(C)=C2C(=O)OC)c1[N+](=O)[O-] (configuration not stated)	none (no result: KCNQ2 enhance)
CCCN(CC1CC1)c1nc(C)nc(Nc2c(Cl)cc(Cl)cc2Cl)c1Cl	KCNQ2 inh -5.6
Cc1cc(C)c(C)c(N=Nc2nc3ccccc3n2C)c1C	none (no result: KCNQ2 enhance)
Cc1ccc(NC(=O)CN(C)CC(=O)NC2CCCc3ccccc32)cc1 (configuration not stated)	none (no result: KCNQ2 enhance)
CN(C)C(=O)COC(=O)/C=C/c1cn(-c2ccccc2)nc1-c1cccs1	none (no result: KCNQ2 enhance)
CC(C)(C)C1CCC(C(=O)NCCc2ccc(S(N)(=O)=O)cc2)CC1 (configuration not stated)	none
O=C(Nc1c(-c2ccccc2)nc2ccccn12)c1ccco1	none
COc1ccc(OC)c(C(=O)NC(CC(N)=O)c2ccc(NC(C)C)c([N+](=O)[O-])c2)c1 (configuration not stated)	KCNQ2 inh -9.6
Cc1nc(NCCc2cnc[nH]2)c2oc3ccccc3c2n1	none
CCN1CCN(S(=O)(=O)c2ccc(Cl)c(C(=O)N(C)Cc3ccc(F)cc3)c2)CC1	none
O=C(O)Cn1c(=O)c2c3c(sc2n(Cc2ccc(F)cc2)c1=O)CCCC3	none (no result: KCNQ2 enhance)
COc1cccc(N=Nc2ccc3cccnc3c2O)c1	none
O=Cc1ccc(O)c2ncccc12	KCNQ2 enhance 7.2
CN(C)c1cc[n+](CC(=O)N2c3ccccc3Sc3ccccc32)cc1	none (no result: KCNQ2 enhance)
Cc1ccc2c(Cl)c(C(=O)N/N=C/c3cccn3C)sc2c1	none
O=C(O)Cn1c(=O)c2c3c(sc2n(Cc2ccccc2)c1=O)CCCC3	none (no result: KCNQ2 enhance)
CCOC(=O)C1=C(C)NC(C)=C(C(=O)OCC)C1c1ccccc1/C=C/C(=O)OC(C)(C)C	KCNQ2 inh -6.7
Cc1ccc(NCc2ccccc2OCc2ccccc2F)cc1	none (no result: KCNQ2 enhance)
CCN(CC)c1ccc2cc(S(=O)(=O)c3ccc(Cl)cc3)c(=O)oc2c1	KCNQ2 inh -6.2
COc1ccc(C2SCC(=O)N2Cc2ccccc2)cc1 (configuration not stated)	none (no result: KCNQ2 enhance)
Cc1[nH]n(-c2ccccc2)c(=O)c1C(c1ccccc1[N+](=O)[O-])C(C#N)C#N (configuration not stated)	none (no result: KCNQ2 enhance)
O=C1CN(c2nc(-c3cccnc3)nc3sc4c(c23)CCCC4)CCN1	KCNQ2 inh -5.7
COc1ccc(C(=O)/C=C/Nc2ccc([N+](=O)[O-])cc2)cc1	none (no result: KCNQ2 enhance)
Cc1ccc(C)c(N2CCN(C(=O)c3ccc(CS(=O)(=O)c4ccccc4C)o3)CC2)c1	KCNQ2 inh -6.5
Cc1cccc2cc(CN(Cc3ccco3)C(=O)Nc3cccc(C#N)c3)c(Cl)nc12	none (no result: KCNQ2 enhance)
CC(C)N(C(=O)CSc1nc2ccccc2n1Cc1ccc(F)cc1)C(C)C	KCNQ2 inh -7.86
O=C(NC(c1ccccc1)c1ccccc1)N1CCOCC1	none (no result: KCNQ2 enhance)
CC(C)CCN1C(=O)c2ccc(C(=O)Nc3cc(C(=O)O)cc(C(=O)O)c3)cc2C1=O	none
CCOC(=O)C1=C(O)CCn2c1nc1ccccc12	none
Cc1nc2c(-c3ccc(F)cc3)c(C)nn2c(C)c1CCC(=O)N1CCC(Cc2ccccc2)CC1	KCNQ2 inh -6.06
COc1ccc(OC)c(-c2cnc(OC(C)(C)C)nc2OC(C)(C)C)c1	KCNQ2 inh -5.7
COc1ccccc1C1=NOC(Cn2c(NCCCO)nc3c2c(=O)n(C)c(=O)n3C)C1 (configuration not stated)	none
C/C(=N\NC(=O)CNc1cccc(Cl)c1C)c1cccs1	none (no result: KCNQ2 enhance)
O=C(COn1nnc2ccc(Cl)cc21)NC12CC3CC(CC(C3)C1)C2	KCNQ2 inh -6.1
CC(C)NC(=O)COC(=O)Cn1[nH]c(=O)c2ccccc2c1=O	none
COc1cccc(/C=N/Nc2ncnc3scc(-c4ccccc4)c23)c1OC	KCNQ2 inh -6
N#Cc1c(-c2ccc(C(F)(F)F)cc2)cc(-c2ccccc2)[nH]c1=S	KCNQ2 enhance 5.4
O=C(CCCn1c(=S)[nH]c2ccccc2c1=O)NCc1ccco1	none
COC(=O)c1c(-c2ccccc2)csc1NC(=O)CSc1ncnc2sc(C)c(C)c12	KCNQ2 inh -5.6
CCc1nn(C(C)C(=O)N2CCN(Cc3ccccc3)CC2)c(=O)c2cc3occc3n12 (configuration not stated)	none (no result: KCNQ2 enhance)
CC1(C)C2CCC1(CS(=O)(=O)NCc1ccc(Cl)cc1Cl)C(=O)C2 (configuration not stated)	KCNQ2 inh -5.9
COc1cccc(-c2nn(C)c3sc(C(=O)NCc4ccco4)cc23)c1	none
COc1ccc(NC(=O)c2cccc(S(=O)(=O)Nc3ccc(Br)cc3)c2)cn1	none
O=[N+]([O-])c1ccc(S(=O)(=O)N2CCSC2c2ccco2)cc1 (configuration not stated)	none (no result: KCNQ2 enhance)
CCOC(=O)c1[nH]c2ccc(OC)cc2c1NC(=S)N1CCN(C(=O)OCC)CC1	none
COc1ccc2nc3oc(C(=O)N4CCN(c5cccc(Cl)c5)CC4)cc3cc2c1	KCNQ2 inh -5.8
CCCN(C(=O)Cc1nc(N)n[nH]1)C1(C(=O)Nc2c(C)cccc2C)CCCCC1	none
COc1cccc(-n2c(SCc3cc(=O)oc4cc(O)c(O)cc34)nc3ccccc3c2=O)c1	KCNQ2 inh -6.1
Cc1cc(S(=O)(=O)N2CCOCC2)ccc1OCC(=O)N1CCC(C)CC1	none (no result: KCNQ2 enhance)
COc1ccc(CC(=O)N2CCN(c3ccccn3)CC2)cc1	none
COC(CNC(=O)CCc1c(C)nc2c(c(C)nn2-c2ccc(C)cc2)c1C)OC	none
CCc1ccc(C(=O)/C=C/c2cnn(C)c2C)s1	none
Cc1nc(Nc2ccc(Cl)cc2)c2oc3ccccc3c2n1	none
COCCNC(=O)COc1cccc(Oc2ccccc2)c1	none
O=C(C1=C[C@H](c2csc3ccccc23)C[C@H](OCc2ccc(CO)cc2)O1)N1CCCCCCC1	KCNQ2 inh -5.6
N#Cc1cccc(N=c2ssnc2Cl)c1	none
O=C(COC(=O)CCc1ccccc1)NC(c1ccccc1)c1ccccc1	none (no result: KCNQ2 enhance)
COc1ccc(C(=O)Nc2c(-c3ccccc3)nc3ccccn23)c(OC)c1	none (no result: KCNQ2 enhance)
COc1ccc2nc(C)cc(SCC(=O)N/N=C/c3ccc(O)c(O)c3)c2c1	none (no result: KCNQ2 enhance)
CN(C)c1nc(NCc2ccccc2)nc(SCC(=O)Nc2ccccc2)n1	none
COc1ccc(-n2c(CCc3ccccc3)nnc2SCC(=O)NCc2ccccc2)cc1	none (no result: KCNQ2 enhance)
CC[C@@H]1CC=C[C@H]2[C@H]1C(=O)N(Cc1ccccc1)[C@H]2c1ccoc1	KCNQ2 inh -6.2
CCC(C(=O)OCC(=O)NC(=O)c1ccccc1)c1ccccc1 (configuration not stated)	none (no result: KCNQ2 enhance)
O=C(C1COc2ccccc2O1)N1CCN(c2ccccc2Cl)CC1 (configuration not stated)	KCNQ2 inh -7.4
CCCCCNC(=O)CC1Nc2c3ccccc3nc(=S)n2C1=O (configuration not stated)	none
CCCOc1ccc(-c2nc(N3CCN(CC)CC3)c3ccccc3n2)cc1	none (no result: KCNQ2 enhance)
Nc1cc(-c2ccc(Cl)cc2)nn1-c1ccccc1	none
CCc1ccc(/C=C2/C(=O)N(c3ccccc3)C(=S)N2CC(=O)OC)s1	none (no result: KCNQ2 enhance)
COc1ccc(-c2cc(C(F)(F)F)nc(N3CCN(Cc4ccccc4)CC3)n2)cc1OC	KCNQ2 inh -5.6
COCCCNC(=S)NCCCNc1nc2cc3c(cc2cc1C#N)OCO3	none

Screening results: PubChem, Johns Hopkins Ion Channel Center
